Unmarked numbers belong to inactive results. Results filed as inconclusive are left out. Activity calls are given as the source filed them. Unless noted, the call rests on the fitted dose curve; in most records, active means well fitted curve in the direction sought with a large enough effect; inconclusive means small, poorly fitted or top-dose-only effect, or another doubt; inactive means no such curve, though single readings can be large; an effect the other way counts as inactive or inconclusive. Some results are limits rather than exact numbers.

Test [1] deals with Rap guanine nucleotide exchange factor 3 (Homo sapiens) (UniProt O95398). The test can be described thus: Confirmatory qHTS for antagonist of cAMP-regulated guanine nucleotide exchange factor 3 (EPAC1) (AID 1645880). Further: nearly all actives have a fitted effect of over 55% in size. Further: potency means the concentration at half of the fitted maximal effect.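 On activity, negative = inhibition: plate controls were DMSO only for no effect and full effect of the ATA control for full effect.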 The note with it: EPAC1 Rap1B-BODIPY-GDP exchange, fluorescence; activity, negative = inhibition: at 115 µM (top of the series). The method in brief: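 Released BODIPY-GDP fluoresces less than Rap1-bound BODIPY-GDP; the signal is followed at 480/540 nm at 5-min intervals over 30 min, after 5 min at room temperature. Reactions contain 100 nM EPAC1, 250 nM RAP1B-BODIPY-GDP and 50 uM GDP; results are normalized to ATA and DMSO.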

The target is the same in test [2]. Nature of the test: Confirmatory qHTS for agonist of cAMP-regulated guanine nucleotide exchange factor 3 (EPAC1) (AID 1645881). Further: nearly all actives have a fitted effect of over 75% in size. Further: potency means the concentration at half of the fitted maximal effect.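 On activation: EPAC1 catalysed release of BODIPY-GDP from Rap1B seen as fluorescence loss; 100% = effect of cAMP agonist control.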 A general note: qHTS replaces the single test concentration by a dilution series.
Test [3] concerns the target Rap guanine nucleotide exchange factor 4 (Homo sapiens) (UniProt Q8WZA2). Nature of the test: Confirmatory qHTS for agonist of cAMP-regulated guanine nucleotide exchange factor 4 (EPAC2) (AID 1645884).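 Further: nucleotide exchange releases bodipy-GDP from Rap1 and this lowers its fluorescence; nearly all actives have a fitted effect of over 65% in size.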 Further: potency means the concentration at half of the fitted maximal effect. On activation: on the % scale 0 is the no-effect control and ±100 the full control effect.
Test [4] has as its target Rap guanine nucleotide exchange factor 3 (Homo sapiens) (UniProt O95398). The test can be described thus: Counterscreen qHTS for antagonist of cAMP-regulated guanine nucleotide exchange factor 3 (EPAC1) (AID 1645888). Further: % of control where 0% means no effect. The method in brief: (§1)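 Rap1B-BODIPY-GDP 250 nM + GDP 50 uM; cpds 7-pt, final 9.74 nM–152 uM (activator mode) or from 7.32 nM upwards (inhibitor mode); RT; FI 480/540 nm at 5 and 30 min, then ± cAMP, reread.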
A general note: The purpose of a counterscreen is to sort out artefacts and off-target activity.

Test [5] shares this target. The test can be described thus: Counterscreen qHTS for agonist of cAMP-regulated guanine nucleotide exchange factor 3 (EPAC1) (AID 1645889). Further: nearly all actives have a fitted effect of over 40% in size. Further: potency means the concentration at half of the fitted maximal effect. On activation: % of control where 0% means no effect. Put shortly:
as §1

Test [6] can be described thus: AP1 Signaling Pathway (AID 357; active means well fitted curve in either direction with a large enough effect, not every such curve was filed as active; further: on the % scale 0 is the no-effect control and ±100 the full control effect). To be noted: ME-180 (cervical carcinoma) AP-1-bla reporter, EGF-induced, beta-lactamase ratio, 5 h; at 7.69 µM (top of the series) unless noted. The method in brief:
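AP-1-bla ME-180 cells with beta-lactamase reporter under AP-1 response element, stimulated with EC50 EGF; compounds titrated, 5 hours at 37 degrees Celsius. CCF4 read at 460/530 nm ratio; positive and negative modulators judged by AC50.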

The nature of test [7]: NFAT Signaling Pathway (AID 444; active means well fitted curve in either direction with a large enough effect, not every such curve was filed as active;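 further: carbachol stimulus at about its EC50 of 1 µM final; on the % scale 0 is the no-effect control and ±100 the full control effect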). To be noted: Jurkat NFAT-bla M1, carbachol, beta-lactamase ratio, 5 h; at 7.69 µM (top of the series) unless noted. Put shortly: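 Read-out: CCF4 FRET ratio (460 nm/530 nm) after 1 h RT dye loading, used for %activity and AC50 from titration series. Cells: Jurkat NFAT-β-lactamase/M1 line, treated with compound plus 1 uM carbachol for 5 h, 37 °C.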

Test [8] in a line: Stat Signaling Pathway (AID 446; active means well fitted curve in either direction with a large enough effect, not every such curve was filed as active;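 further: ME-180 cervical cancer cells given 40 pM IL-6 alongside compound; SIE-controlled beta-lactamase reporter measured as 460/530 nm FRET emission ratio; on the % scale 0 is the no-effect control and ±100 the full control effect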). Put shortly: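 Emission at 460 and 530 nm (excitation 405 nm) reports SIE-controlled beta-lactamase in ME-180 cells. Cells received compound with 40 pM IL-6 for 5 hrs at 37 C; data scaled between 300 pM IL-6 and 125 nM JAK-inhibitor controls.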
The target of test [9] is Glucocorticoid receptor (Homo sapiens) (UniProt P04150). Nature of the test: GR-GFP Redistribution (AID 450;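 active means compounds whose dose series gives a full or clear partial fitted curve of increased nuclear translocation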; further: potency means the concentration at half of the fitted maximal effect). To be noted: U2OS GR-GFP nuclear translocation, laser cytometry, 2 h.
Chain of Glucocorticoid receptor (Homo sapiens) (P04150 whole entry, looked up): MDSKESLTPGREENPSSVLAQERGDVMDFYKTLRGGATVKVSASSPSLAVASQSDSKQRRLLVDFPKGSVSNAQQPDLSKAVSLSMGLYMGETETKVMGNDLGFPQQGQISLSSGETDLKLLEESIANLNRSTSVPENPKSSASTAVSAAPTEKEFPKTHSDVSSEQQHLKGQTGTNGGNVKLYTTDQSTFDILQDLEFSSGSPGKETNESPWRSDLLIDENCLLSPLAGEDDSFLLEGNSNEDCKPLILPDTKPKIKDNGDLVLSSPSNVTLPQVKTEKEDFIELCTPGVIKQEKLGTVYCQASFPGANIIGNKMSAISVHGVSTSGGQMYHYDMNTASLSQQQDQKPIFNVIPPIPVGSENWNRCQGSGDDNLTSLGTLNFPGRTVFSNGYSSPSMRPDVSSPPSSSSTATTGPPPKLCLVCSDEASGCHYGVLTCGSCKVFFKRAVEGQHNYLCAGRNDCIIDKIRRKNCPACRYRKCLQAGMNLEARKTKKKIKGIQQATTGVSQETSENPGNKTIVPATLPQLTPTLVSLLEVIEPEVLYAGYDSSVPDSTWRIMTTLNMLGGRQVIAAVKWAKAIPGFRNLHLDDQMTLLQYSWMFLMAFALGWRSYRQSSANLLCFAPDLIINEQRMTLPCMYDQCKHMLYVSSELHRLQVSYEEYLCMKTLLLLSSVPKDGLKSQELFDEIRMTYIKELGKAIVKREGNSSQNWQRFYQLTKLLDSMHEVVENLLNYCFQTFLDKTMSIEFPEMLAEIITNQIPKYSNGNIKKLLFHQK

Chain of Rap guanine nucleotide exchange factor 4 (Homo sapiens) (Q8WZA2 whole entry, looked up): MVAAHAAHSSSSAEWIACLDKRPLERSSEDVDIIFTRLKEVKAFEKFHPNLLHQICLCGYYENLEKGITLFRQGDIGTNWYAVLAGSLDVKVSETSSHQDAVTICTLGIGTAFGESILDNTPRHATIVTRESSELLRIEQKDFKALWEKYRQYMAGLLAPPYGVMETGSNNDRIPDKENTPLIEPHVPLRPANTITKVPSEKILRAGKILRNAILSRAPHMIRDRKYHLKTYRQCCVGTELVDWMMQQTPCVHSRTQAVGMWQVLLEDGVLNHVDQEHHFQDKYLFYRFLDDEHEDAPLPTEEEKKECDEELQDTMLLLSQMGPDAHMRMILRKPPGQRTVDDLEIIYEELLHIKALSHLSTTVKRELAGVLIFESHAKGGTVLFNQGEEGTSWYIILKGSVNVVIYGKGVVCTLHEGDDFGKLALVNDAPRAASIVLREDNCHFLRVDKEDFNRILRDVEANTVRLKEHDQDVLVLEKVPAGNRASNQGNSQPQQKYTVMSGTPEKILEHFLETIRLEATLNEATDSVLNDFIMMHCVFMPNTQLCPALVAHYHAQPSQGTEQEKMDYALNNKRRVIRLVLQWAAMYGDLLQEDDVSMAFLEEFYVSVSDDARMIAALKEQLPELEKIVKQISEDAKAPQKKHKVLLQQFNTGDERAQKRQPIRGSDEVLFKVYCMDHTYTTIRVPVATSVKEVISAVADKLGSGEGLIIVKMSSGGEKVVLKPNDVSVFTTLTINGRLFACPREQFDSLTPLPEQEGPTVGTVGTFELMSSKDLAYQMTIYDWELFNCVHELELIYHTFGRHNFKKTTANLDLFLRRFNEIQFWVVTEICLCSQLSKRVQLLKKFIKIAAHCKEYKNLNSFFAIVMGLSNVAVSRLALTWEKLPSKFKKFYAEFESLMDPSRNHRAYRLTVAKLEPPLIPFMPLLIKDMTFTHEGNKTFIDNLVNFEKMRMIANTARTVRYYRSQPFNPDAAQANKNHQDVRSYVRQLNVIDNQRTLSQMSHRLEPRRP
Chain of Rap guanine nucleotide exchange factor 3 (Homo sapiens) (O95398 whole entry, looked up): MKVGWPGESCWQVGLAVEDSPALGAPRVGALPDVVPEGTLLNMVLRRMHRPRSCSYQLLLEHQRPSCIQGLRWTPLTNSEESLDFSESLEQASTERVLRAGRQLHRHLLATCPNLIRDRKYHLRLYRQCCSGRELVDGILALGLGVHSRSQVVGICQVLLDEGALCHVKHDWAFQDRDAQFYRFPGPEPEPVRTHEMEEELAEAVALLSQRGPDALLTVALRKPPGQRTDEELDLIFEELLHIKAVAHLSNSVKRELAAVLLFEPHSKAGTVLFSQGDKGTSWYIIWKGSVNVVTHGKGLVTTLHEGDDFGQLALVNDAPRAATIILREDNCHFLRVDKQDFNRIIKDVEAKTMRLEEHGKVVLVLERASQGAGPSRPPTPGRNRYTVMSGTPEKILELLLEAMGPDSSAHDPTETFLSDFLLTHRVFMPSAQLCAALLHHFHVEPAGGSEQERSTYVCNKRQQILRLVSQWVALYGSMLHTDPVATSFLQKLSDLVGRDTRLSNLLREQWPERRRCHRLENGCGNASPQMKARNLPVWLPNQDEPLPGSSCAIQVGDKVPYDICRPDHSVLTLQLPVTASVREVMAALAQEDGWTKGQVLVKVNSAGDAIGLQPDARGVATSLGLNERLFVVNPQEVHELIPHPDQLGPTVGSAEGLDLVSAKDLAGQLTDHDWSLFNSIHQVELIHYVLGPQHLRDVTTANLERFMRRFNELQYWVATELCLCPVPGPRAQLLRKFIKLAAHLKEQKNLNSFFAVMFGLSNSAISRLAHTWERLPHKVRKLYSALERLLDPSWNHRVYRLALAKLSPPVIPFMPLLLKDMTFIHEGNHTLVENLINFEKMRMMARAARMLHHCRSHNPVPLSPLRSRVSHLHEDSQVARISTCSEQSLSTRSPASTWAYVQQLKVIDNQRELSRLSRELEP

For `COC(=O)C1=CN(Cc2cccs2)C=C(C(=O)OC)C1c1cccc(Cl)c1`, the Potency result in test [1] and in test [2] was “inactive” each time. Further, the activation is 2.31% [at 17.1 µM, percent relative to cAMP agonist control] in test [3] and 24.6% [at 30.8 µM] in test [5]. Further, the activity change, negative = inhibition in test [4] is -4.15% [at 30.8 µM].

For the compound `CCc1c(C)c(C#N)c2nc3ccccc3n2c1-n1nc(C)cc1C`, the activity change, negative = inhibition in test [6] was -8.93% [at 17.2 µM]; in [7], -9.34% [at 17.2 µM]; in [4], 12.9% [at 30.8 µM]. For the same compound, the compound was classed as inactive in test [8]. Moreover, in test [9], the Potency was above 20.6 µM. Further, the Potency entry in test [1] and in test [2] was “inactive” each time. The activation in [3] is 5.42% [at 17.1 µM, percent relative to cAMP agonist control]; in test [5], 30.6% [at 30.8 µM].

As to `Cc1cc(S(=O)(=O)N2CCN(CC(=O)N(C)Cc3ccccc3)CC2)ccc1Br`, the Potency entry in test [1], in [2], in test [3], in test [4] and in test [5] was “inactive” each time.

As to `O=C(O)c1ccccc1N=N/C(=N/Nc1cc(S(=O)(=O)O)ccc1O)c1ccccc1`, the Potency in [1] is 44.7 µM (active). For the same compound, in test [2], the Potency result is “inactive”. Moreover, the activation in test [3] was -5.11% [at 17.1 µM, percent relative to cAMP agonist control]; in test [5], -1.6% [at 30.8 µM]. Moreover, the activity change, negative = inhibition in [4] is -3.19% [at 30.8 µM].

As for `CCOC(=O)c1c(NC(=O)/C=C/C(=O)O)sc(C)c1-c1ccc(C(C)(C)C)cc1`, the Potency in test [1] is 42.6 µM (active). Moreover, the Potency result in test [2], in test [3], in test [4] and in test [5] was “inactive” each time.

For the compound `Cc1c(Cl)cccc1NC(=O)Nc1cccnc1`, the Potency result in [1], in test [2], in [3], in test [4] and in test [5] was “inactive” in each case.

Consider `O=C1C=C(c2ccccc2Oc2ccccc2)C[C@@H](c2ccc(F)cc2)C1`, for which the Potency result in [1], in [2], in [3], in test [4] and in test [5] was “inactive” throughout.

`COc1ccc(N2C(=O)CSC2c2cccc(F)c2)c(OC)c1` (centres undefined): the Potency entry in test [1] and in [2] was “inactive” throughout. In addition, the activation in test [3] is 2.35% [at 17.1 µM, percent relative to cAMP agonist control]; in test [5], 1.09% [at 30.8 µM]. Also, the activity change, negative = inhibition in [4] was -18.3% [at 30.8 µM].

As to `O=C(c1ccco1)N(Cc1ccccc1)c1cccc([N+](=O)[O-])c1`, the Potency result in [1], in test [2], in [3], in [4] and in test [5] was “inactive” each time.

Take `COc1nc(-c2ccccc2)c2cc(Br)ccc2n1`: the Potency entry in [1] and in test [2] was “inactive” each time. Besides, the activation in test [3] is -6.23% [at 17.1 µM, percent relative to cAMP agonist control]; in test [5] it was 24.2% [at 30.8 µM]. Besides, in [4], the activity change, negative = inhibition is 8.88% [at 30.8 µM].

Regarding `Cc1ccc2nc(N3C(=O)C(O)=C(C(=O)c4ccc(C)o4)C3c3ccc(O)cc3)sc2c1` (centres undefined), the Potency in test [1] is 37.9 µM (active). In addition, the Potency result in test [2], in test [3], in test [4] and in [5] was “inactive” in each case.

In the case of `O=C(C1CC1)N1c2ccccc2Sc2ccccc21`, the Potency entry in test [1], in test [2], in test [3], in test [4] and in test [5] was “inactive” each time.

For `O=C(COc1ccccc1Br)Nc1ccccc1C(F)(F)F`, the Potency entry in test [1], in test [2], in test [3], in test [4] and in test [5] was “inactive” each time.

On to `COc1cc(SC)ccc1C(=O)Nc1c(C)cccc1C`, for which the Potency entry in test [1] and in [2] was “inactive” throughout. The activation in [3] is -7.76% [at 17.1 µM, percent relative to cAMP agonist control]; in test [5], 6.15% [at 30.8 µM]. The activity change, negative = inhibition in [4] is -15.6% [at 30.8 µM].

As for `CC(=NNC(=O)c1ccncc1)c1ccc2ccccc2c1O`, the Potency result in [1] and in test [4] was “inactive” each time. Moreover, the Potency in test [2] was 100 µM (active); in test [3], 112 µM (active); in test [5] it was 39.8 µM (active).

For `CCCN(CC1CC1)c1cc2c(c3c1ccn3C)C1CCC2C1` (centres undefined), the Potency entry in [1], in test [2], in [3], in [4] and in [5] was “inactive” throughout.

As for `N=c1c(S(=O)(=O)c2ccc(Br)cc2)cc2c(=O)n3ccccc3nc2n1C1CCCC1`, the Potency result in [1], in test [2], in [3], in test [4] and in test [5] was “inactive” throughout.

As to `CCC(=O)NC(c1ccc(C)cc1)c1cc([N+](=O)[O-])c2cccnc2c1O` (centres undefined), in test [1], the Potency was 53.6 µM (active). Also, the Potency result in [2], in [3], in [4] and in test [5] was “inactive” each time.

Take `O=C(c1ccccc1)C(c1ccccc1)c1ccccc1`: the Potency entry in test [1] and in test [2] was “inactive” in each case. The activation was 0.697% [at 17.1 µM, percent relative to cAMP agonist control] in [3] and 12.8% [at 30.8 µM] in test [5]. For the same compound, in [4], the activity change, negative = inhibition was 2.63% [at 30.8 µM].
